Consider five compounds from PubChem BioAssay (Tox21).

“And” between values parts separate entries of the source, which are not always exact repeats. Identical values can stand only once. Records with an inconclusive call do not appear. More than one record can exist for a structure, and the calls need not agree. The source made the active and inactive calls. Unless noted, the call rests on the fitted dose curve; in most records, active means well fitted curve in the direction sought with a large enough effect in the repeat runs; inconclusive means weak or mixed curves; inactive means no such curve, though single readings can be large; an effect the other way counts as inactive or inconclusive.

The nature of assay [1]: qHTS assay to identify small molecule agonists of the vitamin D receptor (VDR) signaling pathway - cell viability counter screen (AID 743224). Further: nearly all actives have a fitted effect of over 50% in size. Further: potency means the concentration at half of the fitted maximal effect. In short, it runs like this:
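VDR-bla cell line, quantitative HTS format; 16 h compound incubation (37C, 5% CO2); ATP-based CellTiter-Glo luminescence measured in the reporter assay wells.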
On the technique in general: Quantitative high-throughput screening tests each substance at several concentrations.

Assay [2] can be described thus: qHTS assay to identify small molecule antagonists of the vitamin D receptor (VDR) signaling pathway - cell viability counter screen (AID 743225). Further: nearly all actives have a fitted effect of over 50% in size. In short, it runs like this: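 Read-out: CellTiter-Glo luminescence measured 30 min after reagent addition at room temperature. Cells were VDR-bla HEK 293T exposed 16 h at 37C, 5% CO2, to compound with 3 nM final calcitriol agonist.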

Assay [3] is described as follows: qHTS assay to identify small molecule agonists of the NFkB signaling pathway (AID 1159509; active means well fitted curve in the direction sought with a large enough effect in the signal ratio in the repeat runs, not every such curve was filed as active; the % refers to the signal ratio; further: series mostly up to about 61 µM). A digest of the protocol: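 NFkB-bla ME-180 cells with a beta-lactamase reporter under an NF-kB response element were plated overnight, treated with compounds in DMSO for 5 hr at 37 C, then loaded with FRET substrate for 1.5 hr at room temperature.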
Assay [4] can be described thus: qHTS assay to identify small molecule agonists of the NFkB signaling pathway - cell viability counter screen (AID 1159515; calls by dose curve; further: series mostly up to about 61 µM; nearly all actives have a fitted effect of over 55% in size). A digest of the protocol: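 Viability in NFkB-bla ME-180 cells was measured by CellTiter-Glo luminescence, 30 min room temperature, in wells already treated 5 hr with compounds and read for reporter FRET.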
Assay [5] is described as follows: qHTS assay to identify small molecule agonists of the endoplasmic reticulum stress response signaling pathway (AID 1159516; active means well fitted activation curve with a large enough effect in the signal ratio in the repeat runs, not every such curve was filed as active; the % refers to the signal ratio). A digest of the protocol:
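ER stress element reporter (bla) in HeLa. 1,500 cells/well, overnight attachment; 5 hr compound; 2 hr RT substrate; dual-emission fluorescence.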

A short description of assay [6]: qHTS assay to identify small molecule agonists of the endoplasmic reticulum stress response signaling pathway - cell viability counter screen (AID 1159517; calls by dose curve;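 further: HeLa cells carrying an ER stress response element beta-lactamase reporter; series mostly up to about 61 µM; nearly all actives have a fitted effect of over 50% in size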). A digest of the protocol:
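Counter-screen wells were identical to the reporter wells. Cells were plated at 1,500 per well and dosed for 5 hr, then read for luminescence 30 min after CellTiter-Glo addition.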

The target of assay [7] is Nuclear receptor ROR-gamma (Homo sapiens) (UniProt P51449). Briefly: qHTS assay to identify small molecule antagonists of the retinoid-related orphan receptor gamma (ROR-gamma) signaling pathway (AID 1159521; further: nearly all actives have a fitted effect of over 50% in size; further: potency means the concentration at half of the fitted maximal effect). In short, it runs like this: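 CHO Tet-on RORγ, RORE-luc reporter. Cpd 2 h pre-incubation, then dox hyclate 1 uM final, 16 h, 37 C/5% CO2. ONE-Glo luminescence; decrease = antagonist.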

Assay [8] in a line: qHTS assay to identify small molecule agonists of the AP-1 signaling pathway - cell viability counter screen (AID 1159525; calls by dose curve; further: nearly all actives have a fitted effect of over 55% in size). A digest of the protocol:
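AP-1-bla ME-180 cells in Opti-MEM with 0.5% dialyzed FBS, compound exposure 5 h at 37 C in 15-point titration. Viability read in the same wells as ATP content by CellTiter-Glo luminescence, normalised to tetra-n-octylammonium bromide and DMSO controls.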

Assay [9] deals with Retinoic acid receptor RXR-alpha (Homo sapiens) (UniProt P19793). Briefly: qHTS assay to identify small molecule agonists of the RXR signaling pathway (AID 1159527; calls by dose curve; further: nearly all actives have a fitted effect of over 35% in size). In short, it runs like this:
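Read-out: beta-lactamase FRET ratio (405 nm excitation, 460 and 530 nm emission) after 2 hr substrate loading at room temperature. Cells were RXR-alpha-UAS-bla HEK 293T treated with compounds for 16 hr in 2% charcoal-stripped FBS medium.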

A short description of assay [10]: qHTS assay to identify small molecule agonists of the RXR signaling pathway - cell viability counter screen (AID 1159529). A digest of the protocol: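 HEK 293T RXRa-bla cells, 2% CS-FBS; 5 h settle; cpd 16 h 37 C, 5% CO2; CellTiter-Glo 30 min RT, luminescence. Tetraoctyl ammonium bromide as positive control.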
A short description of assay [11]: qHTS assay to identify small molecule antagonists of the retinoid acid receptor (RAR) signaling pathway - cell viability counter screen (AID 1159551). Further: nearly all actives have a fitted effect of over 35% in size. In short, it runs like this:
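Following overnight attachment, C3RL4 reporter cells received DMSO-dissolved compounds and then retinol (1 uM final). Six hours later at 37 C, ATP content was measured by CellTiter-Glo luminescence.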

Assay [12] can be described thus: qHTS assay to identify small molecule antagonists of the retinoic acid receptor (RAR) signaling pathway (AID 1159552; further: nearly all actives have a fitted effect of over 50% in size). A digest of the protocol: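 Cells of the C3RL4 line were seeded, incubated overnight, then dosed with compounds in DMSO followed immediately by retinol (1 uM final). Six hours later luciferase detection reagent went in; signal was measured after 30 min at RT.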

A short description of assay [13]: qHTS assay to identify small molecule agonists of the retinoic acid receptor (RAR) signaling pathway (AID 1159553). Further: potency means the concentration at half of the fitted maximal effect. In short, it runs like this: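 Cell line C3RL4, RARE luciferase reporter. Treatment: compounds in DMSO, 6 hr, 37 C, 5% CO2, after overnight plating. Detection: luminescence, 30 min RT after reagent.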
A short description of assay [14]: qHTS assay to identify small molecule agonists of the estrogen related receptor (ERR) signaling pathway (AID 1224820). In short, it runs like this: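 ERR reporter cells (NTP line) plated 2,000/well, incubated 6 h at 37 C/5% CO2, then pinned with compounds in DMSO and held 18 h at 37 C. One-Glo added; luminescence read after 30 min at room temperature.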
Assay [15] has as its system estrogen-related receptor alpha (ERRalpha) with PGC-1alpha coactivator, human. The experiment in a line: qHTS assay to identify small molecule antagonists of the estrogen related receptor signaling pathway with the pleiotropic PPARgamma coactivator (PGC) (AID 1224821; calls by dose curve). In short, it runs like this:
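Cells engineered for PGC/ERR signalling (line from NTP) were plated 6 h at 37 C/5% CO2, then exposed to DMSO-dissolved compound for 18 h at 37 C. Luciferase activity was read by One-Glo luminescence after 30 min at room temperature.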

Assay [16] is described as follows: qHTS assay to identify small molecule agonists of the AP-1 signaling pathway (AID 1159526; calls by dose curve).
A short description of assay [17]: qHTS assay to identify small molecule antagonists of the retinoid-related orphan receptor gamma (ROR-gamma) signaling pathway - cell viability counter screen (AID 1159520). Further: nearly all actives have a fitted effect of over 50% in size. A digest of the protocol: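 Tet-on ROR gamma CHO cells were given compounds for 2 hr, then doxycycline hyclate at 1 uM final, and incubated 16 hr at 37 C. Viability was measured as ATP content by CellTiter-Glo luminescence.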

The nature of assay [18]: qHTS assay to identify small molecule antagonists of the estrogen related receptor (ERR) signaling pathway - cell viability counter screen (AID 1224818).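 Further: series mostly up to about 46 µM; viability measured after 17.5 h of compound exposure.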 A digest of the protocol: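 Here, ERR cells are plated at 2,000 cells per well, allowed 6 h to attach, and treated with compounds in DMSO for 17.5 h at 37 C. CellTiter-Fluor is then added and fluorescence read after 30 min.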

Chain of Retinoic acid receptor RXR-alpha (Homo sapiens) (P19793 whole entry, looked up): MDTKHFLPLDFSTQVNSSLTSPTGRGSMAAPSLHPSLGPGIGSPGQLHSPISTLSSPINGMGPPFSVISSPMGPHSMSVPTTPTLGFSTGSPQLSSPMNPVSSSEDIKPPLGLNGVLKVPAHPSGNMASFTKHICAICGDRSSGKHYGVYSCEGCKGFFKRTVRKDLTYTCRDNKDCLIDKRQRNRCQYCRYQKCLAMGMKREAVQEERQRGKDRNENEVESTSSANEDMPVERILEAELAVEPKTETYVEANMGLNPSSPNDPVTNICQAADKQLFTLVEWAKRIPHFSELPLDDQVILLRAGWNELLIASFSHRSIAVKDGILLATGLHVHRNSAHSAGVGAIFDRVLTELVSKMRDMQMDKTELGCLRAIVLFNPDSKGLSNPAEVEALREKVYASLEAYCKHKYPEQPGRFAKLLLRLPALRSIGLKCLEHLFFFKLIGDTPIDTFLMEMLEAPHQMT

In the case of `Cc1cc(O)c2c(c1)C(=O)c1cc(O)cc(O)c1C2=O`, the Potency in [1] was 24 µM (active) and inactive; in assay [13], 9.47 µM (active). The Potency result in assay [2], in assay [6], in assay [7], in assay [8], in [9] and in assay [10] was “inactive” throughout. In addition, the Potency entry in [11], in assay [12], in assay [14] and in [15] was “inactive” each time. The compound was classed as inactive in [3], in assay [4] and in assay [5].
For `Cc1cc(Cc2ccc(N)c(C)c2)ccc1N`, the Potency result in [1], in assay [2], in assay [6], in [7], in assay [8] and in assay [16] was “inactive” throughout. In addition, the Potency result in [10], in [11], in [12] and in assay [13] was “inactive” throughout. In addition, the compound was called inactive in assay [3], in assay [4] and in assay [5].
Regarding `Oc1ccc2ccccc2c1`, the Potency result in assay [1], in assay [2], in assay [6], in [7], in assay [8] and in assay [16] was “inactive” throughout. Also, the Potency entry in assay [9], in [10], in [11], in assay [12] and in assay [13] was “inactive” in each case. The result in [3], in [4] and in assay [5] was inactive.
On to `CC1COc2ccccc2N1C(=O)C(Cl)Cl` (stereo unspecified), for which the Potency result in assay [1], in [2], in assay [6], in assay [17], in assay [8] and in assay [16] was “inactive” in each case. The Potency result in assay [10] and in assay [11] was “inactive” in each case. Further, the result in [3] and in assay [4] was inactive. For the same compound, the Potency in assay [7] was 61 µM (active) and 48.5 µM (active).
On to `NCCc1ccc(O)c(O)c1`, for which the Potency result in assay [1], in assay [2], in assay [6], in assay [7], in [8] and in assay [16] was “inactive” in each case. Further, the Potency result in assay [9], in assay [10] and in assay [11] was “inactive” each time. Further, the outcome in assay [3], in [4], in assay [5] and in assay [18] was inactive.
